Among the data in PubChem BioAssay AID2314 (National Center for Advancing Translational Sciences (NCATS), 2010) are max response values, retold here.

SMILES strings stand for the structures. Screen size: about 300,000 compounds; about 37,000 (12%) were called active. The entries come from a sample that favours actives as a whole. Unmarked numbers belong to inactive results. No stated cut-off is given here; in the data, active means max response mostly above about 13% (no sharp cut-off); inactive means mostly below about 14%.

The experiment is described as follows: Cycloheximide Counterscreen for Small Molecule Inhibitors of Shiga Toxin. Further: read at 38.3 µM for the half of the compounds with a filed dose; 0% is about no effect. Conditions: cell reporter, cycloheximide protein synthesis inhibition counterscreen; hits give high values. For orientation: Counterscreens check selectivity or assay interference.
For the compound `Cc1ccc(NC(=O)CC(=O)Nc2ccc(C)cc2)cc1`, the max response was -2.02%.

Consider `C[C@@H]1C[C@@H]2O[C@H]2/C=C\C=C\C(=O)Cc2c(Cl)c(O)cc(O)c2C(=O)O1`, for which the max response is 8.16% (active).

With `Cc1csc(NC(=O)CSc2ccc(-c3ccc(F)cc3)nn2)n1`, the max response is -6.44%.

On to `Cn1c(Cc2cccs2)nnc1SCC(=O)Nc1ccccc1`, for which the max response was -0.893%.

With `CON(C)S(=O)(=O)c1ccc2c(c1)NC(=O)C1CCCN21` (stereo not given), the max response was -1.81%.

With `COc1cc(NC(=O)C2CC(c3ccccc3O)=NO2)c(OC)cc1Cl` (stereo not given), the max response is -1.7%.

Take `O=C(CN(C(=O)CCC(=O)Nc1nccs1)c1ccc(F)cc1)NCc1ccc2c(c1)OCO2`: the max response is -6.07%.

As for `O=C(c1cc(-c2ccc(Cl)cc2)on1)N1CCN(c2ccccc2)CC1`, the max response was 30.2% (active).

Regarding `Cc1ccn2c(c1)nc(=O)c1cc(S(=O)(=O)N3CCC(C)CC3)ccc12`, the max response was -3.62%.

As for `COC(=O)c1ccccc1NC(=O)CSc1n[nH]c(-c2ccncc2)n1`, the max response is -2.03%.

For the compound `O=C(Nc1nnc(SCc2ccc(Cl)cc2Cl)s1)C1COc2ccccc2O1` (stereo not given), the max response was -3.01%.

On to `C=CCn1c(SCc2c(C)noc2C)nc2sc3c(c2c1=O)CCC(C)C3` (stereo not given), for which the max response is -3.64%.

Take `CCOc1ccc(NC(=O)c2ccccc2NS(C)(=O)=O)cc1`: the max response was 15.1% (active).

Turning to `CC(=O)NN1C(=O)c2ccccc2NC1c1ccccc1` (stereo not given), the max response is -3.65%.

In the case of `NC(=O)Cc1ccc2sc(-c3ccccc3)nc2c1`, the max response was 75.6% (active).

For the compound `Cc1ccc(C)c(NS(=O)(=O)c2c(C)[nH]c(C)c2C(=O)N2CCCCC2)c1`, the max response was -4.94%.

Consider `Cc1nc2ccccc2c(=O)n1NC(=O)c1ccc(Cl)c([N+](=O)[O-])c1`, for which the max response is -5.07%.

Turning to `COc1ccc(-c2noc(-c3cccc(OC)c3OC)n2)cc1OC`, the max response is 36% (active).

For the compound `COc1cc(NC(=S)NNC(=O)CC(C)C)c(OC)cc1Cl`, the max response was -6.7%.

As to `O=C(CN1C(=O)c2cccnc2Oc2ccc(Cl)cc21)NCCc1ccccc1`, the max response was 18.6%.

On to `Cc1cc2oc(=O)cc(-c3ccccc3)c2c(C)c1/C=C/c1ccc(F)cc1`, for which the max response was 11.8%.

`OC(COCC1COc2ccccc2O1)CN1CCN(c2ccc(F)cc2)CC1` (stereo not given): the max response is -1.11%.

As to `Oc1ccc(-c2c(-c3ccccc3)nn3c(C(F)(F)F)cc(C(F)(F)F)nc23)cc1`, the max response was -7.49%.

For the compound `Cc1ccc(N(Cc2cc(=O)[nH]c3ccccc23)C(=O)CCl)cc1`, the max response is -3.54%.

For the compound `Cn1cc([N+](=O)[O-])c(C(=O)Nc2cnn(Cc3ccc(F)cc3)c2)n1`, the max response was 9.36%.

For the compound `S=C(NCc1cccs1)Nc1ccc(Cl)cc1`, the max response is 13.8%.

For the compound `CCCCCn1c(=O)[nH]c2cc(C(=O)NCCCN3CCCCC3C)ccc2c1=O` (stereo not given), the max response is -2.4%.

As for `Cc1nc(NC(=O)c2cccc(Cl)c2)sc1-c1csc(Nc2cccc(Cl)c2)n1`, the max response was -1.16%.

Take `Cc1cccc(C(=O)N2CCc3c([nH]c4ccccc34)C2CC(C)C)n1` (stereo not given): the max response was 26.8% (active).

As to `COc1ccc(C2CC(c3cccs3)=NN2C(=O)COC(=O)c2cc3ccccc3cc2O)cc1OC` (stereo not given), the max response is -1.77%.

Regarding `O=C(CO/N=C/c1ccc(OC(F)F)cc1)NCc1ccc(F)cc1`, the max response is -1.6%.

`O=C(O)c1ccc(/C=C2/SC(=S)N(c3cccc(C(F)(F)F)c3)C2=O)cc1`: the max response is -7.16%.

For `O=C(COC(=O)c1n[nH]c2ccccc12)NCc1ccccc1`, the max response was 7.3%.

On to `CCC(C)[C@H](NC(=O)N1CCn2c1nc1ccccc12)C(=O)NCc1ccc(OC)cc1` (stereo not given in full), for which the max response was 7.87%.

`O=C(Nc1nnc(Cc2ccccc2)s1)c1cnccn1`: the max response was 9.38%.

Turning to `CC(C)C(C)(C#N)NC(=O)CSc1nc2scc(-c3ccccc3)c2c(=O)[nH]1` (stereo not given), the max response was -4.09%.

As to `Cc1ccc(NC(=O)c2cccs2)cc1S(=O)(=O)N(C)C`, the max response is 17.7% (active).

On to `Cc1nnc(NC(=O)C(c2ccccc2)c2ccccc2)s1`, for which the max response was -6.29%.

For the compound `Cc1cccc(N2C(=O)CC(SC(N)=Nc3ccccc3)C2=O)c1` (stereo not given), the max response was 6.82%.

Consider `O=C(Nc1ccccc1F)c1cc(S(=O)(=O)N2CCCCC2)cs1`, for which the max response was 13.9% (active).

Take `CC(=O)N1CCc2c(sc(NC(=O)CCS(=O)(=O)c3ccccc3)c2C#N)C1`: the max response is 6.75%.

For the compound `CCOC(=O)n1c(SCC(=O)N(CC)CC)nc2ccccc21`, the max response is 0.246%.

For the compound `COc1ccc(NC(=O)c2cn(-c3ccccc3)nc2SC)cc1`, the max response was 15.2% (active).

In the case of `COc1ccc(N/N=C2/CCCCC2=O)cc1`, the max response was 29.4%.

`O=C(CCN1C(=O)[C@@H]2Cc3ccccc3CN2C1=O)NCc1ccccc1`: the max response was -3.78%.

Take `CC1CCN(C(=O)c2ccc(CSc3ccc(Cl)cc3)cc2)CC1`: the max response was -3.83%.

Take `CN(c1ccccc1)S(=O)(=O)c1ccc2[nH]c(=O)[nH]c2c1`: the max response was -2.46%.

As to `CCOc1ccc(OCc2ccc(C(=O)N(C)c3ccccc3)o2)cc1`, the max response is 2.57%.

Turning to `COC(=O)COc1cccc2c(=O)n(CC(=O)NCc3ccccc3)ccc12`, the max response is -1.91%.

For the compound `C=CCc1cc(S(=O)(=O)c2ccc(O)c(CC=C)c2)ccc1O`, the max response is -2.33%.

As for `COC(=O)Cc1csc(/N=C/c2c(O)n(-c3cccc(C(F)(F)F)c3)c(=O)c3ccccc23)n1`, the max response was -0.585%.

Consider `CC1(C)C2CC=C(/C=N/NC(=O)c3ccc(Cl)cc3)C1C2` (stereo not given), for which the max response is 10.5%.

In the case of `CCCOc1ccc(Cn2ccnc2)cc1[N+](=O)[O-]`, the max response was 6.93%.

As to `COc1ccc(/C=C(\C#N)c2c[nH]c3ccccc23)cc1`, the max response is 47.7% (active).

For the compound `C(=N/Nc1cc(N2CCOCC2)nc(N2CCOCC2)n1)/c1ccccc1`, the max response was -4.51%.

For `COc1cccc(NC(=S)N(Cc2ccc(C)cc2)Cc2ccccn2)c1`, the max response is 0.648%.

With `Cc1ccc(Cl)c(OCC(=O)N2CCc3ccccc3C2)c1`, the max response was 30% (active).

`CSc1ccccc1N1CCN(CCCCCC(=O)NC2CCCc3ccccc32)CC1` (stereo not given): the max response is -7.34%.

Regarding `O=C1CCC(=O)N(c2ccccc2)N1`, the max response was 4.98%.

Turning to `CC(C)(C)c1cc2cccnc2n1Cc1cccc(F)c1`, the max response was -4.56%.

Consider `CCOC(=O)Nc1ccc(S(=O)(=O)N(C)C(C)C)cc1`, for which the max response is 2.33%.

Consider `COc1cc(N/C=C2\CC(=O)NC(C)=C2C#N)cc(OC)c1OC`, for which the max response was -2.39%.

For the compound `COc1ccc(C(=O)/C=C/c2cccnc2)c(OC)c1`, the max response was 8.73%.

On to `COc1ccccc1OCCOc1ccc(/C=C2\C(=N)N3N=C(C)SC3=NC2=O)cc1`, for which the max response was -1.22%.

For `COc1ccccc1NC(=O)c1ccc(C)s1`, the max response is 64% (active).

For `CCCCN1C(=O)/C(=C(/C#N)C(N)=O)c2ccccc21`, the max response is -9.26%.

With `Cc1ccc(N2C(=O)CC(NCc3ccc4c(c3)OCO4)C2=O)cc1Cl` (stereo not given), the max response was 24% (active).

Turning to `COc1ccc(N2C(=O)/C(=C\c3ccco3)N=C2SCC(N)=O)cc1Cl`, the max response is 1.81%.

With `O=C1CN(C(=O)c2cc(F)cc(F)c2)c2ccccc2N1`, the max response is -6.12%.

Take `Cc1cc(-c2ccc(S(=O)(=O)N3CCN(c4cccc(C(F)(F)F)c4)CC3)s2)on1`: the max response was 1.18%.

In the case of `CCN(CC)C(=O)CSc1ncnc2c1cnn2-c1ccccc1`, the max response is 38.4% (active).

Consider `CC(=O)Nc1ccc(S(=O)(=O)NCC2CCC(C(=O)NCCc3ccccc3)CC2)cc1` (stereo not given), for which the max response is -1.06%.

As to `Oc1ccc(CNc2ccccc2O)cc1`, the max response was 35.8% (active).

Turning to `CC1(C)Oc2ccc3ccc(=O)oc3c2/C(=N/O)C1=O`, the max response was 7.27%.

For the compound `O=C(CN1C(=O)/C(=C\c2ccccc2F)SC1=S)Nc1nc2ccccc2s1`, the max response is 47.4% (active).

For the compound `CC1(C)Cc2ccccc2-c2[nH]c(=S)[nH]c(=O)c21`, the max response is -1.88%.

Take `CCOc1ccc(S(=O)(=O)N2CCC(c3ccccc3)CC2)cc1C(=O)O`: the max response is -3.04%.

Regarding `CCCc1nnc(NC(=O)CCC(=O)N2CCN(S(=O)(=O)c3ccc(OC)cc3)CC2)s1`, the max response was -3.02%.

As for `Cc1cc(NC(=O)Nc2c[nH]c(=O)[nH]c2=O)ccc1Br`, the max response is 9%.

Turning to `O=C(CC1NCCNC1=O)Nc1ccc(Oc2ccccc2)cc1` (stereo not given), the max response is 30% (active).

`Cn1c(SCc2nc3ccccc3s2)nnc1-c1ccc2c(c1)OCO2`: the max response was 39.5% (active).

In the case of `O=C(COc1cccc2ccccc12)Nc1cc(S(=O)(=O)N2CCOCC2)ccc1N1CCOCC1`, the max response is 7.56%.

Consider `Clc1cccc(Cl)c1Cn1nnc(-c2cccs2)n1`, for which the max response is 1.15%.

Turning to `Cc1ccc(C)c(N2C(=O)CS/C2=N\NC(=O)c2ccccc2Cl)c1`, the max response is -3.78%.

In the case of `COc1ccc(C(=O)Nc2ccccc2C(=O)NCc2ccco2)cc1`, the max response is -2.2%.

As to `O=C(Nc1ccccc1)c1cccnc1Nc1ccccc1`, the max response is 15%.

For the compound `CCN(CC(=O)NCCCN1CCOCC1)S(=O)(=O)c1cc(Cl)ccc1Cl`, the max response is 5.99%.

`Cc1cc(C)c(S(=O)(=O)Nc2c(C)n(C)n(-c3ccccc3)c2=O)cc1[N+](=O)[O-]`: the max response was -2.16%.

In the case of `O=C(O)CCC(=O)Nc1ccc(OCC2CCCO2)cc1` (stereo not given), the max response was -3.29%.

For `CCOc1ccc(CCNC(=O)CCc2nnc3ccc(N4CCCC4)nn23)cc1OCC`, the max response is 1.2%.

Regarding `COC(=O)[C@@H]1CC(O)CN1C(=O)C12CC3CC(CC(C3)C1)C2` (stereo not given in full), the max response is -8.25%.

As to `CCCCn1c(=S)[nH]c2cc(S(=O)(=O)N3CCCCC3)ccc21`, the max response is -3.25%.

As for `CC(=O)Nc1ccc(S(=O)(=O)Nc2nc(-c3ccc(C(C)(C)C)cc3)cs2)cc1`, the max response is -0.918%.

As for `O=C(COC(=O)c1cccs1)NCc1cccs1`, the max response is 16.3% (active).

For the compound `Cc1ccc2c(c1)C1CN(C)CCC1N2C(=S)Nc1ccc(Cl)cc1Cl` (stereo not given), the max response was -1.23%.
